Compounds without any hit were thinned out: in the full panel of roughly 83,000, 20% have a hit.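 Cells were grown in 96-well plates and exposed to the test compound at a single concentration for 48 hours; results are reported as percent growth, with values below 10 considered active.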 The source made the active and inactive calls.

The test system of the first test is A498 renal. Description: NCI-60 one-dose screen, 48 h (100 = growth as untreated, 0 = no growth, -100 = all killed). The note with it: 10 µM unless noted.
Turning to `COc1cc2c(-c3nc4cc(Cl)c(F)cc4s3)cc(=O)oc2c(C)c1OC`, the growth is 8.7% (active).
On the same count and under the same terms, in the case of `COc1cc(C2=NN(C(C)=O)C(c3ccc(OC(C)=O)cc3OC(C)=O)O2)c(OC(C)=O)c2ccccc12` (stereo not given) it was 25.2% (inactive); in that of `Cc1ccc2c(c1)O/C(=C\c1ccc([N+](=O)[O-])o1)C2=O`, 122% (inactive); in that of `O=C(/C(=C/c1cccc([N+](=O)[O-])c1)c1ccccc1)c1ccccc1`, 66.2% (inactive).
For `CC1(C)OC(=O)C(=Cc2ccccc2Br)C(=O)O1`, the growth was 105% (inactive).
On to `c1ccc(-c2nnc(Nc3nnc(-c4ccccc4)s3)s2)cc1`, for which the growth was 92.1% (inactive).
Same read-out and setting: with `COc1cc(/C=C/C(=O)Nc2ccc3c(c2)/C(=C\c2cccn2C)C(=O)N3)cc(OC)c1OC` the figure was 46.8% (inactive); with `O=C(Nc1nc(-c2ccc(Cl)cc2)cs1)c1cc(O)c(O)c(O)c1`, 77.1% (inactive).
The same measure, in the same setting: in the case of `COc1ccc(-c2csc(NC(=O)c3cc(OC)c(OC)c(OC)c3)n2)cc1` it was 92.2% (inactive); in that of `O=C(O)c1ccc(NC(=O)c2ccc(Nc3ccnc(C(F)(F)F)c3)cc2)cc1`, 105% (inactive).
Consider `COc1cc(/C=C/C(=O)c2c(-c3ccc(Cl)cc3)nc3sc(C)nn23)cc(OC)c1OC`, for which the growth is 85.5% (inactive).
As for `C=C1c2c(C)nn(-c3ccc(C#CCOC4OC(CO)C(O)C(O)C4O)cc3)c2N(C)C23C[C@H]1C1(C)c4c(C)nn(-c5ccc(C#CCOC6OC(CO)C(O)C(O)C6O)cc5)c4N(C)C(C)(C[C@H]12)C3` (stereo not given in full), the growth was 4.38% (active).
The same measure, in the same setting: in the case of `O=C(/C(=C/c1ccc([N+](=O)[O-])cc1)c1ccccc1)c1ccccc1` it was 77% (inactive); in that of `N#Cc1cccc(/C=C(/C(=O)c2ccccc2)c2ccccc2)c1`, 74.3% (inactive).
The same measure, in the same setting: with `COc1cc(/C=C/C(=O)c2c(-c3ccc(F)cc3)nc3sc(C)nn23)cc(OC)c1OC` the figure was 85.2% (inactive).
For the compound `CCOc1nc(-c2ccccc2)cc2c(O)c(C(=O)n3nc(C)cc3C)[nH]c(=O)c12`, the growth was 101% (inactive).
Turning to `COc1ccc(/C=C(\C#N)c2ccccc2)cc1`, the growth was 79.4% (inactive).
The same measure, in the same setting: with `O=C(Nc1nc(-c2ccccc2)cs1)c1cc(O)c(O)c(O)c1` the figure was 85.9% (inactive); with `Cc1cc2c(C#N)n3c(c2cc1C)C(=O)C(c1ccccc1)Oc1ccccc1-3` (stereo not given), 41.2% (inactive); with `CCOC(=O)/C(=C/c1ccccc1)C(=O)c1ccccc1`, 87.5% (inactive).
Still for that read-out and setting: in the case of `COc1cc2c(C#N)n3c(c2cc1OC)C(=O)C(c1ccccc1)Oc1ccccc1-3` (stereo not given) it was 52.4% (inactive); in that of `O=C1/C(=C/c2ccc([N+](=O)[O-])o2)Oc2ccc(Br)cc21`, 113% (inactive); in that of `c1cnc2n[nH]c(Nc3ncnc4c3sc3ncccc34)c2c1`, 91.3% (inactive).
For `CCN1C(=O)c2ccc3c4c(ccc(c24)C1=O)C(=O)N(CCCNCc1ccccc1OC)C3=O`, the growth is -80.7% (active).
Take `O=C(/C=C/c1ccc(Cl)cc1)c1ccccc1`: the growth was 87.5% (inactive).
The same measure, in the same setting: in the case of `CCOC(=O)c1c(NC(=O)C2CCCCC2C(=O)O)sc2c1CCCC2` (stereo not given) it was 109% (inactive).
The same measure, in the same setting: in the case of `O=C(NCCCO)c1cc(Cl)ccc1O` it was 53.2% (inactive).
The same measure, in the same setting: with `CCC1(c2ccccc2)Oc2ccccc2-n2c(C#N)c3ccccc3c2C1=O` (stereo not given) the figure was 97% (inactive); with `Clc1cccc(Cc2cn3cc(-c4ccccc4)nc3s2)c1`, 84.9% (inactive); with `CCN(CC)c1ccc(C(O)C2=CC(=O)c3ccccc3C2=O)cc1` (stereo not given), 6.3% (active).
For the compound `N#Cc1c2ccccc2c2n1-c1ccccc1OC(c1ccccc1)C2=O` (stereo not given), the growth was 30.6% (inactive).
In the case of `O=C(OCCBr)c1ccc(Cl)c([N+](=O)[O-])c1`, the growth is 97.6% (inactive).
The same measure, in the same setting: in the case of `O=C1NCN(c2ccccc2)C12CCN(CCCC(c1ccc(F)cc1)c1ccc(F)cc1)CC2` it was 57.7% (inactive); in that of `COc1ccc(-c2csc(NC(=O)c3cc(O)c(O)c(O)c3)n2)cc1`, 112% (inactive).

For a further test, the system named is CCRF-CEM leukemia. Described as above. The conditions noted are these: 10 µM unless noted.
Take `COc1cc2c(-c3nc4cc(Cl)c(F)cc4s3)cc(=O)oc2c(C)c1OC`: the growth is -72.5% (active).
Still for that read-out and setting: in the case of `COc1cc(C2=NN(C(C)=O)C(c3ccc(OC(C)=O)cc3OC(C)=O)O2)c(OC(C)=O)c2ccccc12` (stereo not given) it was -1.14% (active); in that of `Cc1ccc2c(c1)O/C(=C\c1ccc([N+](=O)[O-])o1)C2=O`, -32.4% (active).
The same measure, in the same setting: with `O=C(/C(=C/c1cccc([N+](=O)[O-])c1)c1ccccc1)c1ccccc1` the figure was 1.9% (active); with `CC1(C)OC(=O)C(=Cc2ccccc2Br)C(=O)O1`, 98.2% (inactive); with `c1ccc(-c2nnc(Nc3nnc(-c4ccccc4)s3)s2)cc1`, 95.5% (inactive).
For the compound `COc1cc(/C=C/C(=O)Nc2ccc3c(c2)/C(=C\c2cccn2C)C(=O)N3)cc(OC)c1OC`, the growth was 31.9% (inactive).
On to `O=C(Nc1nc(-c2ccc(Cl)cc2)cs1)c1cc(O)c(O)c(O)c1`, for which the growth was 8.08% (active).
Take `CCCCCCOc1ccc(/C=N/NC(N)=S)cc1`: the growth is 6.97% (active).
Same read-out and setting: in the case of `COc1ccc(-c2csc(NC(=O)c3cc(OC)c(OC)c(OC)c3)n2)cc1` it was 105% (inactive); in that of `O=C(O)c1ccc(NC(=O)c2ccc(Nc3ccnc(C(F)(F)F)c3)cc2)cc1`, 120% (inactive).
On the same count and under the same terms, in the case of `COc1cc(/C=C2\CCC/C(=C\c3ccc(OCC4CO4)c(OC)c3)C2=O)ccc1OCC1CO1` (stereo not given) it was 1.96% (active); in that of `COc1cc(/C=C/C(=O)c2c(-c3ccc(Cl)cc3)nc3sc(C)nn23)cc(OC)c1OC`, 32.5% (inactive).
Still for that read-out and setting: with `C=C1c2c(C)nn(-c3ccc(C#CCOC4OC(CO)C(O)C(O)C4O)cc3)c2N(C)C23C[C@H]1C1(C)c4c(C)nn(-c5ccc(C#CCOC6OC(CO)C(O)C(O)C6O)cc5)c4N(C)C(C)(C[C@H]12)C3` (stereo not given in full) the figure was -30.2% (active); with `O=C(/C(=C/c1ccc([N+](=O)[O-])cc1)c1ccccc1)c1ccccc1`, 0.582% (active); with `COc1cc(/C=C/C(=O)c2c(-c3ccc(F)cc3)nc3sc(C)nn23)cc(OC)c1OC`, -9.53% (active).
For the compound `CCOc1nc(-c2ccccc2)cc2c(O)c(C(=O)n3nc(C)cc3C)[nH]c(=O)c12`, the growth was 96.5% (inactive).
Still for that read-out and setting: with `COc1ccc(/C=C(\C#N)c2ccccc2)cc1` the figure was 93.1% (inactive).
Turning to `O=C(Nc1nc(-c2ccccc2)cs1)c1cc(O)c(O)c(O)c1`, the growth is 9.11% (active).
The same measure, in the same setting: in the case of `Cc1cc2c(C#N)n3c(c2cc1C)C(=O)C(c1ccccc1)Oc1ccccc1-3` (stereo not given) it was 19.4% (inactive); in that of `CCOC(=O)/C(=C/c1ccccc1)C(=O)c1ccccc1`, 3.43% (active); in that of `COc1cc2c(C#N)n3c(c2cc1OC)C(=O)C(c1ccccc1)Oc1ccccc1-3` (stereo not given), 17.1% (inactive).
Still for that read-out and setting: in the case of `c1cnc2n[nH]c(Nc3ncnc4c3sc3ncccc34)c2c1` it was 88.6% (inactive); in that of `CCN1C(=O)c2ccc3c4c(ccc(c24)C1=O)C(=O)N(CCCNCc1ccccc1OC)C3=O`, -42.3% (active).
On the same count and under the same terms, with `O=C(/C=C/c1ccc(Cl)cc1)c1ccccc1` the figure was 87.9% (inactive).
As for `CCC1(c2ccccc2)Oc2ccccc2-n2c(C#N)c3ccccc3c2C1=O` (stereo not given), the growth was 95.6% (inactive).
Still for that read-out and setting: with `Clc1cccc(Cc2cn3cc(-c4ccccc4)nc3s2)c1` the figure was 63.4% (inactive); with `COc1ccc(-c2noc(N)c2-c2cc(OC)c3c(c2)OCO3)cc1`, 5.26% (active).
On the same count and under the same terms, with `N#Cc1c2ccccc2c2n1-c1ccccc1OC(c1ccccc1)C2=O` (stereo not given) the figure was 6.32% (active); with `O=C1NCN(c2ccccc2)C12CCN(CCCC(c1ccc(F)cc1)c1ccc(F)cc1)CC2`, 94.4% (inactive).
Consider `COc1ccc(-c2csc(NC(=O)c3cc(O)c(O)c(O)c3)n2)cc1`, for which the growth is 18.5% (inactive).

Source of the values: PubChem BioAssay (NCI).
